GPR151 activ: activators of human GPR151 | PathHunter beta-arrestin GPR151 cells, luminescence | activation, % at 11.2 µM | Q8TDV0 | 650,000 tested, 1% active; in the data active = activation above about 4.9%;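 also: 0% = median of compound wells and 100% = cells with positive control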
Target sequence (Q8TDV0 whole entry, looked up): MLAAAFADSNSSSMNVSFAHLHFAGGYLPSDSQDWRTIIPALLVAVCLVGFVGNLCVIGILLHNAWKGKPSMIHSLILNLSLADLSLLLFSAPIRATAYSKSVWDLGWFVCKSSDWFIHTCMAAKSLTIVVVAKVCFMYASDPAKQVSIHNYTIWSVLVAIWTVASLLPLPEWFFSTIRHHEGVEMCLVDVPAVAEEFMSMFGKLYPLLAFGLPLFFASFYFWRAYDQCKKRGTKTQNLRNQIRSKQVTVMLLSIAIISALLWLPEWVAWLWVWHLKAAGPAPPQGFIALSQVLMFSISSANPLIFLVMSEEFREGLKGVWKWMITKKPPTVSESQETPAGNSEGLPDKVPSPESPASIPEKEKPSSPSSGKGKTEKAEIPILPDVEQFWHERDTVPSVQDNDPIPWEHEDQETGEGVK
MITF primary: human MITF inhibition, primary screen; O75030; AlphaScreen MITF homodimerization, bead proximity signal; inhibition, % at 2.6 µM; 650,000 tested, 0.91% active; AID 1259374; in the data active = inhibition above about 50%;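 also: 0% = vehicle wells with protein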
TEAD-YAP inh: TEAD-YAP interaction inhibition; HEK-TIYL cells, TEAD-Gal4/YAP UAS-luciferase luminescence; inhibition, % at 9.12 µM; 640,000 tested, 1.4% active; in the data active = inhibition above about 32%;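 also: 0% = median of test compound wells and 100% = reference inhibitor wells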
FBW7 activator: activators of human E3 ligase FBW7 | AlphaScreen FBW7–phospho-cyclin E peptide binding, activator screen | normalized activity (activation), % at 26.1 µM | 650,000 tested, 0.13% active | AID 1259310; in the data active = normalized activity above about 1.9%;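 also: purified mutant Fbw7 with reduced substrate affinity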
* hit, by the source's call; ! = not active in a repeat. Rows were chosen to be rich in hits. Some 3.5% of all compounds tested hit in one or more screens of this group.

SMILES	GPR151 activ	MITF primary	TEAD-YAP inh	FBW7 activator
c1cc(Cn2ccnc2)cc(Nc2nccc(-c3cncc(N4CCOCC4)c3)n2)c1	1	-5	87*	-1
O=c1c(-c2cc3ccccc3o2)coc2cc(O)ccc12	-8	1	36*	0
Cc1cccc(NC(=O)c2cnc(N3CCN(c4ccccn4)CC3)c3ccccc23)n1	0	5	40*	0
COc1cccc(C2C=C(c3cccc(Br)c3)Nc3nnnn32)c1 (stereo not drawn)	-1	7	49*	0
CC(=O)Nc1ccc(Nc2nc3ccccc3n3nnnc23)cc1	0	5	38*	0
Cc1nc(N=Nc2ccc(S(=O)(=O)O)cc2S(=O)(=O)O)c(COP(=O)(O)O)c(C=O)c1O	1	75*!	3	0
O=C(CSc1nc2ccc(NC(=O)c3ccccc3Cl)cc2s1)Nc1ccccc1	0	-2	-41	0
Oc1ccc(Cl)cc1C1=NNC(c2ccc3c(c2)OCCO3)C1 (stereo not drawn)	1	-2	-56	0
O=C1N[C@@H](Cc2cnc[nH]2)C(=O)N2CCN(Cc3ccccc3)C[C@H]12	-1	-2	-13	0
NC(=O)c1ccc(-c2nc(NCCCN3CCCC3=O)c3ncn(-c4ccsc4)c3n2)cc1	0	3	49*	0
NC(=O)c1sc2nc3c(c(-c4ccco4)c2c1N)CCC3	2	-5	44*	0
CCOC(=O)C1CCN(c2c(NCc3ccc(F)cc3)c(=O)c2=O)CC1	-2	12	64*	0
Cc1ccc(NCc2ccccc2O)cc1	1	12	-28	0
CCCc1ccc(-c2ccc(OC(=O)c3ccccc3Cl)cc2)nc1	-2	-2	70*	0
COc1cc([C@@H]2c3cc4c(cc3[C@@H](O[C@@H]3O[C@@H]5CO[C@@H](C)O[C@H]5[C@H](O)[C@H]3O)[C@H]3COC(=O)[C@H]23)OCO4)cc(OC)c1O	1	0	-35	0
OCc1ccccc1-c1cnn2c(NCc3cccs3)ccnc12	-1	-10	63*	0
Cc1ccc2c(C)nc(N3CCCC(NCC(C)C)CC3)nc2c1 (stereo not drawn)	0	-2	0	0
Cc1c(NC(=O)c2cc(-c3ccccc3)nc3ccccc23)c(=O)n(-c2ccccc2)n1C	0	-3	33*	0
CCOC(=O)c1cn2nc(N3CCCCC3)ccc2n1	-6	-1	43*	0
CC(C)(C)c1ccc(C2SCC(=O)N2c2cc(Cl)ccc2O)cc1 (stereo not drawn)	1	19	3	0
CN(Cc1ccccc1)C1CCN(Cc2ccccn2)CC1	4	41	7	0
CCN1/C(=C/c2ccc3cc(C)ccc3[n+]2C)Sc2ccccc21	2	23	76*	0
c1ccc(-n2cnc3c(NCc4cccnc4)nc(N4CCN(c5ccccn5)CC4)nc32)cc1	-3	18	26	0
O=C(Nc1c(F)cc(F)cc1Br)c1nn2cccnc2c1Cl	1	-23	-22	0
CCOc1cc(-c2nnc(SCC(=O)NCc3ccc(C)cc3)nc2-c2ccc(OC)c(OCC)c2)ccc1OC	0	-6	11	0
SMILES	GPR151 activ	MITF primary	TEAD-YAP inh	FBW7 activator
Cc1ccc(-n2nc3c(c2NC(=O)COc2ccc4ccccc4c2)CS(=O)(=O)C3)c(C)c1	0	6	2	0
CCN1/C(=C/c2ccc3cc(C)ccc3[n+]2C)Sc2ccc3ccsc3c21	3	23	76*	-1
Cc1ccccc1Nc1nc(-c2c(C)nc3sccn23)cs1	-1	-4	-4	0
COC(=O)c1ccc(C)c(NS(=O)(=O)c2ccc(Br)cc2)c1	-1	-12	45*	0
Cc1ccccc1NC(=O)CSc1nnc2[nH]c(=O)ccn12	-3	7	-3	0
CC1CCC2=NN(C(=O)c3ccc(Br)cc3)C(O)(C(F)(F)F)C2C1 (stereo not drawn)	1	11	-1	0
CC(=O)NCCC(=O)Nc1ccc(C)c(Cl)c1	0	10	-1	0
CCOc1ccc(NC(=O)c2ccc(O)cc2)cc1	-3	1	64*	1
Cc1ccc(C(=O)NCc2cccs2)cc1C	0	2	-26	0
COc1ccc(OC)c(-n2cnc3cc(C(=O)NCc4ccccc4Cl)ccc32)c1	-1	2	0	0
CCOc1cc(/C=C2\SC(N)=NC2=O)ccc1OCC(=O)NCc1ccccc1	3	0	32*	0
COc1ccc(CCNc2nc(SCC(=O)N3CCN(c4ccccc4OC)CC3)nc3ccccc23)cc1OC	-1	-1	34*	1
COc1ccc(N=CC2=C(O)c3ccccc3C2=O)c(OC)c1	1	3	69*	0
O=C(CCN1CCN(c2ccccc2)CC1)Nc1ccc(F)c(F)c1	-2	13	9	1
COC(=O)COc1cccc(-c2nc(Nc3ccc4[nH]ncc4c3)c3ccccc3n2)c1	0	13	3	0
CCOC(=O)c1c(NC(=O)c2ccc(C)cc2)sc(C(=O)Nc2ccccc2)c1C	1	-4	-7	1
COc1ccc(C2C(C(=O)OC3CCCCC3)=C(C)NC3=C2C(=O)CC(c2ccc(Cl)cc2)C3)cc1OC (stereo not drawn)	1	3	8	0
Cc1cc2c(cc3c(=O)n(CC(=O)NC4CCC(C)CC4)ncn32)s1 (stereo not drawn)	-1	6	9	0
COc1ccc(CCNC2CC(=O)N(c3ccc(F)cc3)C2=O)cc1 (stereo not drawn)	0	5	-8	0
COc1ccc(C(=O)/C(=C\c2ccc(C)o2)c2nc3ccccc3o2)cc1	-1	3	38*	0
O=C(NCc1nc(-c2ccc(Cl)cc2)no1)c1ccccc1Br	1	7	-1	0
Cc1ccc(-c2c(Nc3ccccc3C)c(=O)c2=O)cc1	3	0	49*	0
N#CC1=C(SCC(=O)Nc2ccc(Cl)c(Cl)c2)NC(=O)CC1c1cccs1 (stereo not drawn)	1	50	59*	0
COC(=O)C(Cc1ccccc1)NC(=O)c1cc2c(n(-c3ccccc3)c1=O)CC(C)(C)CC2=O (stereo not drawn)	0	-6	10	0
CCCCN1/C(=C/c2ccc3cc(OC)ccc3[n+]2CC)Sc2ccc(OC)cc21	2	18	89*	-1
SMILES	GPR151 activ	MITF primary	TEAD-YAP inh	FBW7 activator
O=C(Cc1ccc(F)cc1)NCCc1ccc(F)cc1	0	-7	-11	0
Cc1cc(=O)oc2cc(OCC(O)Cn3c(C)nc4ccccc43)ccc12 (stereo not drawn)	3	-6	50*	0
COc1ccc(C(=O)n2c(=S)nc3cccc(C)n32)cc1	2	-2	11	0
Cc1ccc(-n2c(SCc3cc(=O)n4ccccc4n3)nc3[nH]ncc3c2=O)cc1Cl	2	8	33*	0
CC(C)NC(=O)c1cnc(N2CCN(c3ccccn3)CC2)c2ccccc12	1	-7	11	0
COc1cc(Nc2ccn3ncc(-c4cnn(C)c4)c3n2)cc(OC)c1OC	0	-3	4	0
Cc1ccc2nc(/C(C#N)=C/c3ccccc3O)[nH]c2c1	-9	6	97*	0
C=CCN(C(=O)c1cc(COc2c(F)cccc2F)on1)C1CCS(=O)(=O)C1 (stereo not drawn)	-1	-5	-34	0
NC(=O)c1sc2nc3cc4c(cc3cc2c1N)OCO4	-2	-4	73*	0
O=C(Nc1ccc(Cl)cc1)c1cc(Cl)ccc1[N+](=O)[O-]	-1	-6	7	0
COc1cc(NC(=O)c2cc3ccccc3cc2NS(=O)(=O)c2ccccc2)c2ncccc2c1	-2	13	3	0

Compound activity deposited in PubChem BioAssay by The Scripps Research Institute Molecular Screening Center.
